Where “and” joins values, the source holds several entries; their conditions need not be identical. Equal values may be shown once. The campaign covered roughly 5,500 compounds. About 2,000 (36%) were called active. Not shown: some 18% with an inconclusive outcome. Cut-off read from the data, not from the text of the source: active = normalized growth mostly below about 0.91 (no sharp cut-off); inconclusive = no clear call, values can overlap the other calls; inactive = mostly above about 0.92. The list shows a part of the results.
Test: chemical genetic growth profiling, strain panel (AID 1159580);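 note: tested at 20 µM; growth read once vehicle control cultures reached saturation at 30 °C; 1 = growth at the plate median or of vehicle wells; lower values mean less growth of the strain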
Settings: growth OD

Measured: normalized growth

CC[N+](CC)(CC)CCOc1cccc(OCC[N+](CC)(CC)CC)c1OCC[N+](CC)(CC)CC
inactive: S. cerevisiae deletion strains, locus YJR066W, strain TOR1, stronger effect = lower value 0.953 | S. cerevisiae deletion strains, locus YKL009W, strain mrt4, stronger effect = lower value 0.99 | S. cerevisiae deletion strains, locus YKL068W, stronger effect = lower value 1 | S. cerevisiae deletion strains, locus YKL085W, strain MDH1 (second series), stronger effect = lower value 1.02 | S. cerevisiae deletion strains, locus YKL085W, strain MDH1, stronger effect = lower value 1.02 | S. cerevisiae deletion strains, locus YKL160W, strain elf1, stronger effect = lower value 1.04 | S. cerevisiae deletion strains, locus YKR001C, strain vps1, stronger effect = lower value 1 | S. cerevisiae deletion strains, locus YKR026C, strain gcn3, stronger effect = lower value 1.01 | S. cerevisiae deletion strains, locus YKR091W, strain srl3, stronger effect = lower value 1.02 | S. cerevisiae deletion strains, locus YLL001W, strain dnm1, stronger effect = lower value 1.04 | S. cerevisiae deletion strains, locus YLL026W, stronger effect = lower value 1.01 | S. cerevisiae deletion strains, locus YLL041C, strain sdh2, stronger effect = lower value 1.01 | S. cerevisiae deletion strains, locus YLR027C, strain aat2, stronger effect = lower value 1.02 | S. cerevisiae deletion strains, locus YLR039C, strain RIC1, stronger effect = lower value 1.11 | S. cerevisiae deletion strains, locus YLR058C, strain SHM2, stronger effect = lower value 1.03 | S. cerevisiae deletion strains, locus YLR102C, strain apc9, stronger effect = lower value 1.01 | S. cerevisiae deletion strains, locus YLR113W, strain HOG1, stronger effect = lower value 0.977 | S. cerevisiae deletion strains, locus YLR221C, strain rsa3, stronger effect = lower value 1.02 | S. cerevisiae deletion strains, locus YLR258W, strain gsy2, stronger effect = lower value 1.01 | S. cerevisiae deletion strains, locus YLR262C, strain YPT6 (second series), stronger effect = lower value 1.05 | S. cerevisiae deletion strains, locus YLR262C, strain YPT6, stronger effect = lower value 1.07 | S. cerevisiae deletion strains, locus YLR268W, strain sec22, stronger effect = lower value 1.01 | S. cerevisiae deletion strains, locus YLR320W, strain mms22, stronger effect = lower value 1.03 | S. cerevisiae deletion strains, locus YLR330W, strain CHS5, stronger effect = lower value 1.01 | S. cerevisiae deletion strains, locus YLR342W, strain FKS1 (second series), stronger effect = lower value 0.996 | S. cerevisiae deletion strains, locus YLR342W, strain FKS1, stronger effect = lower value 1.02 | S. cerevisiae deletion strains, locus YLR357W, strain rsc2, stronger effect = lower value 1 | S. cerevisiae deletion strains, locus YLR370C, strain arc18, stronger effect = lower value 1.01 | S. cerevisiae deletion strains, locus YLR371W, strain rom2, stronger effect = lower value 1.01 | S. cerevisiae deletion strains, locus YLR384C, strain iki3, stronger effect = lower value 1.02 | S. cerevisiae deletion strains, locus YLR418C, strain cdc73, stronger effect = lower value 1.02 | S. cerevisiae deletion strains, locus YML016C, strain PPZ1, stronger effect = lower value 1.01 | S. cerevisiae deletion strains, locus YML032C, strain rad52, stronger effect = lower value 1 | S. cerevisiae deletion strains, locus YML120C, strain ndi1, stronger effect = lower value 1.03 | S. cerevisiae deletion strains, locus YML124C, strain tub3, stronger effect = lower value 1.01 | S. cerevisiae deletion strains, locus YMR058W, strain fet3, stronger effect = lower value 1.01 | S. cerevisiae deletion strains, locus YMR078C, strain ctf18, stronger effect = lower value 1.02 | S. cerevisiae deletion strains, locus YMR125W, strain sto1, stronger effect = lower value 1.01 | S. cerevisiae deletion strains, locus YMR129W, stronger effect = lower value 1.01 | S. cerevisiae deletion strains, locus YMR205C, strain PFK2, stronger effect = lower value 1.03 | S. cerevisiae deletion strains, locus YMR223W, strain ubp8, stronger effect = lower value 1.02 | S. cerevisiae deletion strains, locus YMR231W, strain pep5, stronger effect = lower value 1.01 | S. cerevisiae deletion strains, locus YMR263W, strain SAP30, stronger effect = lower value 0.995 | S. cerevisiae deletion strains, locus YMR307W, strain GAS1, stronger effect = lower value 1.02 | S. cerevisiae deletion strains, locus YNL067W, strain RPL9B, stronger effect = lower value 1.01 | S. cerevisiae deletion strains, locus YNL071W, strain lat1, stronger effect = lower value 1.01 | S. cerevisiae deletion strains, locus YNL128W, strain TEP1, stronger effect = lower value 1.02 | S. cerevisiae deletion strains, locus YNL153C, strain GIM3, stronger effect = lower value 1.01 | S. cerevisiae deletion strains, locus YNL175C, strain NOP13, stronger effect = lower value 0.987 | S. cerevisiae deletion strains, locus YNL183C, strain NPR1, stronger effect = lower value 0.969 | S. cerevisiae deletion strains, locus YNL197C, strain WHI3, stronger effect = lower value 0.987 | S. cerevisiae deletion strains, locus YNL209W, strain ssb2, stronger effect = lower value 1.02 | S. cerevisiae deletion strains, locus YNL224C, strain SQS1, stronger effect = lower value 0.997 | S. cerevisiae deletion strains, locus YNL233W, strain BNI4, stronger effect = lower value 1.02 | S. cerevisiae deletion strains, locus YNL248C, strain rpa49, stronger effect = lower value 1 | S. cerevisiae deletion strains, locus YNL250W, strain rad50, stronger effect = lower value 1.05 | S. cerevisiae deletion strains, locus YNL271C, strain bni1, stronger effect = lower value 1.01 | S. cerevisiae deletion strains, locus YNL298W, strain CLA4, stronger effect = lower value 1.01 | S. cerevisiae deletion strains, locus YNL307C, strain MCK1, stronger effect = lower value 1.02 | S. cerevisiae deletion strains, locus YNL322C, strain KRE1 (second series), stronger effect = lower value 1.02 | S. cerevisiae deletion strains, locus YNL322C, strain KRE1, stronger effect = lower value 1 and 1.01 | S. cerevisiae deletion strains, locus YNR049C, strain mso1, stronger effect = lower value 1.02 | S. cerevisiae deletion strains, locus YNR052C, strain pop2, stronger effect = lower value 1.02 | S. cerevisiae deletion strains, locus YOL006C, strain TOP1, stronger effect = lower value 1.04 | S. cerevisiae deletion strains, locus YOL012C, strain htz1 0.763 | S. cerevisiae deletion strains, locus YOL147C, strain pex11, stronger effect = lower value 1 | S. cerevisiae deletion strains, locus YOR001W, strain rrp6, stronger effect = lower value 1 | S. cerevisiae deletion strains, locus YOR061W, strain CKA2, stronger effect = lower value 1.01 | S. cerevisiae deletion strains, locus YOR069W, strain VPS5, stronger effect = lower value 1.01 | S. cerevisiae deletion strains, locus YOR070C, strain gyp1, stronger effect = lower value 1.02 | S. cerevisiae deletion strains, locus YOR080W, strain dia2, stronger effect = lower value 1.02 | S. cerevisiae deletion strains, locus YOR083W, strain WHI5 (second series), stronger effect = lower value 0.998 | S. cerevisiae deletion strains, locus YOR083W, strain WHI5, stronger effect = lower value 1.04 | S. cerevisiae deletion strains, locus YOR106W, strain vam3, stronger effect = lower value 1.02 | S. cerevisiae deletion strains, locus YOR136W, strain idh2, stronger effect = lower value 1 | S. cerevisiae deletion strains, locus YOR144C, strain elg1, stronger effect = lower value 1.01 | S. cerevisiae deletion strains, locus YOR184W, strain ser1, stronger effect = lower value 1.04 | S. cerevisiae deletion strains, locus YOR231W, strain MKK1, stronger effect = lower value 1 | S. cerevisiae deletion strains, locus YOR265W, strain rbl2, stronger effect = lower value 1.01 | S. cerevisiae deletion strains, locus YOR270C, strain vph1, stronger effect = lower value 1.04 | S. cerevisiae deletion strains, locus YOR290C, strain snf2, stronger effect = lower value 0.958 | S. cerevisiae deletion strains, locus YOR316C, strain cot1, stronger effect = lower value 1.02 | S. cerevisiae deletion strains, locus YPL051W, strain arl3, stronger effect = lower value 1.01 | S. cerevisiae deletion strains, locus YPL055C, strain LGE1, stronger effect = lower value 1.02 | S. cerevisiae deletion strains, locus YPL078C, strain atp4, stronger effect = lower value 1.02 | S. cerevisiae deletion strains, locus YPL106C, strain sse1, stronger effect = lower value 1.02 | S. cerevisiae deletion strains, locus YPL240C, strain hsp82, stronger effect = lower value 1 | S. cerevisiae deletion strains, locus YPL256C, strain CLN2, stronger effect = lower value 1.05 | S. cerevisiae deletion strains, locus YPR119W, strain clb2, stronger effect = lower value 1.02 | S. cerevisiae deletion strains, locus YPR141C, strain kar3, stronger effect = lower value 1.02 | S. cerevisiae deletion strains, locus YPR163C, strain tif3, stronger effect = lower value 1.02 | S. cerevisiae deletion strains, locus YPR167C, strain met16, stronger effect = lower value 1.02 | S. cerevisiae deletion strains, strain wtn01, stronger effect = lower value 0.996 | S. cerevisiae strains, strain wild type, stronger effect = lower value 1.01
